# Laboratory results taken from PubChem BioAssay (NCATS).
# Results filed as inconclusive are left out. Where a call stands in place of a potency, no number is given. Unmarked numbers belong to inactive results. Activity calls are given as the source filed them. Unless noted, the call rests on the fitted dose curve; in most records, active means well fitted curve in the direction sought with a large enough effect; inconclusive means small, poorly fitted or top-dose-only effect, or another doubt; inactive means no such curve, though single readings can be large; an effect the other way counts as inactive or inconclusive.
# How the values were obtained:
# [1] = target: Mitogen-activated protein kinase 10 (Mus musculus) (UniProt Q61831); experiment: JNK3 AlphaScreen Assay (AID 530; active means well fitted curve in either direction with a large enough effect, not every such curve was filed as active;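 further: kinase came from lysate of stimulated human HepG2 cells; signal reports phosphorylation of biotinylated GST-cJun 1-79 at Ser73 with 10 µM ATP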); conditions: JNK3 lysate, c-Jun phosphorylation; series mostly up to 57.1 µM
# Summary of the method: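 Pre-activated (IL-1β/TNFα) JNK3 in HepG2 lysates phosphorylates biotin-GST-cJun(1-79), 10 uM ATP; anti-phospho-cJun(Ser73) AlphaScreen read at room temperature, pH 7.6 Tris buffer. Compounds pre-incubated 15 min as titrations.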
# [2] = target: Calcium and integrin-binding protein 1 (Homo sapiens) (UniProt Q99828); experiment: Primary qHTS for Identification of Calcium Integrin Binding Protein 1 (CIB1) Competitor (AID 1508620); conditions: CIB1-GST / FITC-alphaIIb peptide fluorescence polarization; series mostly up to 114 µM;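 further: GST tagged CIB1 binding a fluorescein labelled alphaIIb integrin peptide tracer; top concentration of the series differs between compounds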
# Summary of the method: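 Fluorescence polarization competition: GST-tagged CIB1 (1 uM final) preincubated with compound 15 min at room temperature, then FITC-labelled alphaIIb peptide (100 nM final) added. After 15 min at room temperature, polarization read at Ex 480/Em 540.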
# [3] = target: Glutathione peroxidase 1 (Homo sapiens) (UniProt P07203); experiment: Primary qHTS Assay for Inhibitors of Recombinant Selenoprotein Glutathione Peroxidase 1 (GPX1) (AID 1845191); conditions: recombinant GPX1, GR-coupled NADPH fluorescence, 15 min; series mostly up to 48.8 µM; further: nearly all actives have a fitted effect of over 65% in size
# Summary of the method: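 GR-coupled assay: compounds preincubated 30 min at room temperature with GPX1, then reaction started with CHP; final 10 nM GPX1, 1 mM GSH, 0.5 mM CHP, 0.5 mM NADPH, 100 nM GR, 0.01% BSA, pH 7.5 Tris buffer. NADPH fluorescence (340/450 nm) read at 0 and 15 min.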
# [4] = target: Tyrosyl-DNA phosphodiesterase 1 (Homo sapiens) (UniProt Q9NUW8); experiment: Confirmation Assay for Inhibitors of Tyrosyl-DNA Phosphodiesterase (TDP1) (AID 489007); conditions: recombinant human TDP1 enzymatic activity, dose-response; further: potency means the concentration at half of the fitted maximal effect; nearly all actives have a fitted effect of over 40% in size
# Summary of the method: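 Recombinant human Tdp1 (1 nM final), expressed in E. coli, preincubated 15 min with compound. Then 15 nM 5'-biotin/3'-phosphotyrosine-FITC DNA substrate added for 5 min at room temperature. AlphaScreen beads (10 ug/ml) added for 10 min; cleavage gives signal loss.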
# [5] = target: Rap guanine nucleotide exchange factor 3 (Homo sapiens) (UniProt O95398); experiment: Confirmatory qHTS for antagonist of cAMP-regulated guanine nucleotide exchange factor 3 (EPAC1) (AID 1645880); conditions: EPAC1 Rap1B-BODIPY-GDP exchange, fluorescence; series mostly up to 115 µM; further: nearly all actives have a fitted effect of over 55% in size
# Summary of the method: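 Nucleotide exchange uses 100 nM EPAC1, 250 nM RAP1B-BODIPY-GDP and 50 uM GDP, with compounds in a concentration-titration series. After 5 min at room temperature, fluorescence (480 nm ex/540 nm em) is read every 5 min for 30 min. Data are normalized to control ATA and DMSO.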
# [6] = target: Rap guanine nucleotide exchange factor 3 (Homo sapiens) (UniProt O95398); experiment: Confirmatory qHTS for agonist of cAMP-regulated guanine nucleotide exchange factor 3 (EPAC1) (AID 1645881); conditions: EPAC1 Rap1B BODIPY-GDP exchange fluorescence, 100% = cAMP control response; series mostly up to 154 µM;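 further: EPAC1 catalysed release of BODIPY-GDP from Rap1B seen as fluorescence loss; nearly all actives have a fitted effect of over 75% in size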
# [7] = target: Rap guanine nucleotide exchange factor 4 (Homo sapiens) (UniProt Q8WZA2); experiment: Confirmatory qHTS for agonist of cAMP-regulated guanine nucleotide exchange factor 4 (EPAC2) (AID 1645884); conditions: EPAC2 GEF activity, Rap1B-BODIPY-GDP fluorescence, percent relative to cAMP agonist control; series mostly up to 154 µM;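 further: nucleotide exchange releases bodipy-GDP from Rap1 and this lowers its fluorescence; nearly all actives have a fitted effect of over 65% in size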
# [8] = target: Rap guanine nucleotide exchange factor 4 (Homo sapiens) (UniProt Q8WZA2); experiment: Confirmatory qHTS for antagonist of cAMP-regulated guanine nucleotide exchange factor 4 (EPAC2) (AID 1645885); conditions: EPAC2 Rap1B-BODIPY-GDP exchange fluorescence, biochemical; series mostly up to 114 µM; further: nearly all actives have a fitted effect of over 25% in size
# [9] = target: Rap guanine nucleotide exchange factor 3 (Homo sapiens) (UniProt O95398); experiment: Counterscreen qHTS for antagonist of cAMP-regulated guanine nucleotide exchange factor 3 (EPAC1) (AID 1645888); conditions: Rap1B-BODIPY-GDP nucleotide exchange, fluorescence; series mostly up to 30.8 µM;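 further: fluorescence loss as bound BODIPY-GDP is released from Rap1B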
# Summary of the method: (§1)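 Rap1B–BODIPY-GDP (250 nM) with 50 uM GDP; compounds pin-transferred to 9.74 nM–152 uM final (activator) or from 7.32 nM upwards (inhibitor). Fluorescence Ex/Em 480/540 nm read at 5 and 30 min, then after adding cAMP or buffer, at room temperature.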
# [10] = target: Rap guanine nucleotide exchange factor 3 (Homo sapiens) (UniProt O95398); experiment: Counterscreen qHTS for agonist of cAMP-regulated guanine nucleotide exchange factor 3 (EPAC1) (AID 1645889); conditions: EPAC1 Rap1B-BODIPY-GDP exchange, fluorescence; series mostly up to 154 µM; further: nearly all actives have a fitted effect of over 40% in size
# Summary of the method: as §1
# [11] = target: Cytochrome P450 3A4 (Homo sapiens) (UniProt P08684); experiment: qHTS Assay for Inhibitors and Substrates of Cytochrome P450 3A4 (AID 884); conditions: recombinant CYP3A4, Luciferin-PPXE luminescence; series mostly up to 57.1 µM; further: nearly all actives have a fitted effect of over 50% in size
# Summary of the method: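 20 nM human CYP3A4 with 25 uM Luciferin-PPXE (at KM) in 200 mM KPO4, preincubated 10 min with compound; NADPH regeneration started a 60 min RT reaction. Luciferin detected by luminescence, normalized to 57 uM ketoconazole as full inhibition.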
# Chain of Calcium and integrin-binding protein 1 (Homo sapiens) (Q99828 whole entry, looked up): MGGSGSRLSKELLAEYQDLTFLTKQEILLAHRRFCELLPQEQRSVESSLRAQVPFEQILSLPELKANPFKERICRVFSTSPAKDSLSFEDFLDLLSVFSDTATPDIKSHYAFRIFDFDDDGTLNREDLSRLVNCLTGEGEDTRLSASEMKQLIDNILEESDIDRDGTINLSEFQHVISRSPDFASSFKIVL
# Chain of Rap guanine nucleotide exchange factor 4 (Homo sapiens) (Q8WZA2 whole entry, looked up): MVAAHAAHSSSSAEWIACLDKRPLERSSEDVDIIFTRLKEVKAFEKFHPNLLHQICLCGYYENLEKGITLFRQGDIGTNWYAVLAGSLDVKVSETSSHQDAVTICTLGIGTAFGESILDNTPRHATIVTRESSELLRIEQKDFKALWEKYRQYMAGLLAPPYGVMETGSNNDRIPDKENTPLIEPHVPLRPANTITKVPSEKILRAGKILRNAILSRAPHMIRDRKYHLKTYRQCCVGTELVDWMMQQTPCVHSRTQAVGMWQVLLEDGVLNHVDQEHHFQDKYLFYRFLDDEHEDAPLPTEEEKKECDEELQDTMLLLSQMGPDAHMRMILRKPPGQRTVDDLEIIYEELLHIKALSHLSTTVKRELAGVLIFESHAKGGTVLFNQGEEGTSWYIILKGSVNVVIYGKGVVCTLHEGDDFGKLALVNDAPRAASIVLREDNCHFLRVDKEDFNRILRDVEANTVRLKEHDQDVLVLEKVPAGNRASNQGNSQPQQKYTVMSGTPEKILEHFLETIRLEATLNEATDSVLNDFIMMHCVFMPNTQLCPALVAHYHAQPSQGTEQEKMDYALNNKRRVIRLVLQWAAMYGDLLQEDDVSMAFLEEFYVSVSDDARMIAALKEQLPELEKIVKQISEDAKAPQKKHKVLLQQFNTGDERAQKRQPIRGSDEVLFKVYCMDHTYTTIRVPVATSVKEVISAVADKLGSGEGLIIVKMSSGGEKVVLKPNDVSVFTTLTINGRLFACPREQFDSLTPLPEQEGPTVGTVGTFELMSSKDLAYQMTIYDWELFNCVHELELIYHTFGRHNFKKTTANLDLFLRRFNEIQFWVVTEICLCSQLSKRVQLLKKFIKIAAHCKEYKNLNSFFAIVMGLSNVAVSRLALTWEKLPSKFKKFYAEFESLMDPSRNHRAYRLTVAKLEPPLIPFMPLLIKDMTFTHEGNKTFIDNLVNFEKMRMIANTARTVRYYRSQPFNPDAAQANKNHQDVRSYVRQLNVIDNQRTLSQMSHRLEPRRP
# Chain of Rap guanine nucleotide exchange factor 3 (Homo sapiens) (O95398 whole entry, looked up): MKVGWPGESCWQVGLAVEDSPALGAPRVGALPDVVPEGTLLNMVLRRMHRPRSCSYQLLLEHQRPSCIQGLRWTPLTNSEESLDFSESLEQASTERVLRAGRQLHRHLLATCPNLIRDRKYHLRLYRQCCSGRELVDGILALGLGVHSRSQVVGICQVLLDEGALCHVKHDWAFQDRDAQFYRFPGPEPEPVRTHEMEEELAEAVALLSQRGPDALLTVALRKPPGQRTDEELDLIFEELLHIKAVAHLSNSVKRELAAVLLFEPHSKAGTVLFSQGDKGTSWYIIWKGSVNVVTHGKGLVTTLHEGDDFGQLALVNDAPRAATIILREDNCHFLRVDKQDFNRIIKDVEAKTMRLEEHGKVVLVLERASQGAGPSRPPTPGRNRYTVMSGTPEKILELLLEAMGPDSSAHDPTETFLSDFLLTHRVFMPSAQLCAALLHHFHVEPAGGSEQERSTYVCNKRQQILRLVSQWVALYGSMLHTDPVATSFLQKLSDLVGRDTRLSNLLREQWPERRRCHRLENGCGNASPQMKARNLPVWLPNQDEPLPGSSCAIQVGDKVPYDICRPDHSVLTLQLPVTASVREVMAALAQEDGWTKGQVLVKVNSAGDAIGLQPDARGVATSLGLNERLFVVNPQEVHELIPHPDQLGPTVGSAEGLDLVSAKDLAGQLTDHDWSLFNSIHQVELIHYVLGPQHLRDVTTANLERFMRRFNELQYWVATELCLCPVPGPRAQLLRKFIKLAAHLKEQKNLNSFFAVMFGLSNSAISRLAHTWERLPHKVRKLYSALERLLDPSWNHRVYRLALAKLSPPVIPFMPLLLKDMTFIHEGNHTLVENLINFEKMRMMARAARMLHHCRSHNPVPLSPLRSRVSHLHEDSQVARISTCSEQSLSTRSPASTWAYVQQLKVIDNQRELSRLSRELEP
# Chain of Glutathione peroxidase 1 (Homo sapiens) (P07203 whole entry, looked up): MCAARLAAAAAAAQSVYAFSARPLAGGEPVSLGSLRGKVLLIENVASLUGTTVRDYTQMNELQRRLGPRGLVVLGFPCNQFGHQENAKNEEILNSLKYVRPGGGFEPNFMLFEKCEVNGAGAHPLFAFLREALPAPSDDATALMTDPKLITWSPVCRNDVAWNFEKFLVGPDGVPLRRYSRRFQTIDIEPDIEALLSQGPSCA
# Chain of Cytochrome P450 3A4 (Homo sapiens) (P08684 whole entry, looked up): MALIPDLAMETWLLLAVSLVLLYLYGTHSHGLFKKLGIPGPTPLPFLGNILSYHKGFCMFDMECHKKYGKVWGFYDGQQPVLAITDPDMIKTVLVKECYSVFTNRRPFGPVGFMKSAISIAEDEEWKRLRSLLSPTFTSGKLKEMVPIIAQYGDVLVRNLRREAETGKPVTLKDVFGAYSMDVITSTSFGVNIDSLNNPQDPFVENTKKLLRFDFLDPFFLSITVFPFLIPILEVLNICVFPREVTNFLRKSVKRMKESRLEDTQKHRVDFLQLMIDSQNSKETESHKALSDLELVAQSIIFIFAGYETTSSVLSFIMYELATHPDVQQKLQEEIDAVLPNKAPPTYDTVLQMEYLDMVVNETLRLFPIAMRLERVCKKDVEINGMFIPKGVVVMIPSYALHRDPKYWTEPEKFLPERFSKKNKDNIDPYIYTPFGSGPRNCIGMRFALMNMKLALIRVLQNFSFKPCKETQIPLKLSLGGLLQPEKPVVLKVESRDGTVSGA
# Chain of Tyrosyl-DNA phosphodiesterase 1 (Homo sapiens) (Q9NUW8 whole entry, looked up): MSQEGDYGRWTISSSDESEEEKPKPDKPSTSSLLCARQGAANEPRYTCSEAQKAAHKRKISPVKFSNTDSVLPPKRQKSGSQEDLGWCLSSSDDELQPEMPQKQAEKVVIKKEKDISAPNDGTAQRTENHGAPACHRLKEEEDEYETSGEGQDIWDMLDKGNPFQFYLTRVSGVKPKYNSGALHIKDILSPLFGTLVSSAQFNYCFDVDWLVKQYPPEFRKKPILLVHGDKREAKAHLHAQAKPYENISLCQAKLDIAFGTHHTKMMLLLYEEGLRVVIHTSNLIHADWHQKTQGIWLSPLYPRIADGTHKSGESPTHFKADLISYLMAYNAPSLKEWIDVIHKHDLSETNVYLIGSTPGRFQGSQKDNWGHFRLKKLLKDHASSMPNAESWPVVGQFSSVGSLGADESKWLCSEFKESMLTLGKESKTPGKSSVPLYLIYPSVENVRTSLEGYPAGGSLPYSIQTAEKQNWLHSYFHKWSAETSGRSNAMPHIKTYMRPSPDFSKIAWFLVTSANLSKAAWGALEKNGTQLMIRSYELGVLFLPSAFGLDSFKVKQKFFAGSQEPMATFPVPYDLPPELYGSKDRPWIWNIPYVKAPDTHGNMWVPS
smiles,measurement,setting,value
COCCN(CCOC)c1nc(C)nc2c1nc(-c1ccccc1)n2CC1CCN(C)CC1,outcome,[1],inactive
same,Potency,[2],inactive
CCCn1c(-c2ccc(F)cc2)nc2c(NCCCN(C)C)nc(C)nc21,outcome,[1],inactive
same,Potency,[2],inactive
O=C1CCCC2=C1C(c1ccccc1I)N=C(Nc1nc3ccccc3o1)N2 (stereo not given),Potency,[2],inactive
same,Potency,[3],inactive
CCCn1c(C)nc2c(NCCCN(CC)CC)nc(C)nc21,outcome,[1],inactive
same,Potency,[2],inactive
Fc1ccc(CSc2nc3ncc(Br)cc3[nH]2)cc1,Potency,[4],56.2 µM (active)
same,Potency,[2],inactive
CCCn1c(-c2ccc(F)cc2)nc2c(NCCCCN3CCCC3)nc(C)nc21,outcome,[1],inactive
same,Potency,[2],inactive
Nc1ccc(-c2ccnc(NCCCNC(=O)c3c(Cl)cccc3Cl)n2)cc1,Potency,[2],inactive
same,Potency,[3],inactive
CCN(CC)C(=O)CC(c1ccc2c(c1)OCO2)c1c(O)cc(OC)cc1OC (stereo not given),Potency,[2],inactive
same,Potency,[5],inactive
same,outcome,[6],inactive
same,outcome,[7],inactive
same,Potency,[8],inactive
same,outcome,[9],inactive
Cc1nc(NCc2ccccc2)c2nc(-c3ccccc3)n(C3CCN(Cc4ccccc4)C3)c2n1 (stereo not given),outcome,[1],inactive
same,Potency,[2],inactive
CCC(=O)NC(c1cccs1)c1cc(Cl)c2ccccc2c1O (stereo not given),Potency,[2],inactive
same,Potency,[5],inactive
same,outcome,[6],inactive
same,activation,[7],0.826% [at 17.1 µM]
same,"activity change, negative = inhibition",[8],-13.9% [at 12.7 µM]
same,outcome,[9],inactive
same,activation,[10],29.3% [at 30.8 µM]
CCCn1c(C)nc2c(NC(C)CN(C)C)nc(C)nc21 (stereo not given),outcome,[1],inactive
same,Potency,[11],inactive
same,Potency,[2],inactive
CCCn1c(C)nc2c(NCCN3CCCCC3)nc(C)nc21,outcome,[1],inactive
same,Potency,[11],inactive
same,Potency,[2],inactive
